Only some compounds are listed: those with a hit (about 2.9% of all), similar ones and a draw of the others.
a7 integrin act: activates integrin-mediated alleviation for muscular dystrophy; alpha7betagal myoblasts, beta-gal FDG fluorescence, 48 h; Potency, µM (titrated, usually from 38.3 µM), inactives show top-dose activation, actives largely listed as activators; 0.064% of 350,000 active; active = well fitted activation curve with a large enough effect; inconclusive = small, poorly fitted or top-dose-only effect; inactive = no such curve, though single readings can be large or run the other way;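 also: potency is read from the fitted curve at half-maximal effect; 100% = response of the positive control SU9516; nearly all actives have a fitted effect of over 60% in size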
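alpha7betagal+/- myoblasts (passage 13, 250/well) treated 48 h at 37C with compounds at 1:260 dilution of DMSO stock. Lysed, then beta-galactosidase activity read as FDG fluorescence (ex 480/em 540) after 30 min, with pre-read for autofluorescence.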
DRD3 agonist: D3 dopamine receptor (human) agonism; 0.58% of 410,000 active; P35462; max activation, %; AID 652048; D3R DiscoveRx beta-arrestin cells, luminescence, 90 min; in the data active = max activation above about 30%; also: 0% is about no effect
Target sequence (P35462 whole entry, looked up): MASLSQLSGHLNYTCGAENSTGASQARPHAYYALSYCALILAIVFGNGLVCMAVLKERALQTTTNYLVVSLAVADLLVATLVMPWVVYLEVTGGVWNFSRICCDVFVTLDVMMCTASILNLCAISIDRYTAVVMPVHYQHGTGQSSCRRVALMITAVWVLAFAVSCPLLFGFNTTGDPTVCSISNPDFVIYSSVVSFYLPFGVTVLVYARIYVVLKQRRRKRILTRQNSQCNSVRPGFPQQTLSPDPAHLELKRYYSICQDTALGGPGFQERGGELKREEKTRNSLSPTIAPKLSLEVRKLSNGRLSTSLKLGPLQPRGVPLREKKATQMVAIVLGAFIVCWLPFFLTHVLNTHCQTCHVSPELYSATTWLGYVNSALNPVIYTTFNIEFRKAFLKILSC
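Cells at 1500/well, incubated overnight, then treated with pinned compounds (dopamine as control) for 90 min at 37 degrees C. DiscoveRx reagent added for 30 - 60 minutes at room temperature; luminescence read.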
D3 antag: blocks the human D3 dopamine receptor | D3R cells, DiscoveRx beta-arrestin luminescence, antagonist mode; hits give low values | max response, negative = inhibition, % | 2.5% of 360,000 active; in the data active = max response below about -50%; inconclusive = no clear call, values can overlap the other calls; also: % is scaled to controls: 0 for no effect and ±100 for the full control effect
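Cells expressing the human receptor were seeded at 1500 cells/well, incubated overnight at 37 degrees C in 5% CO2, then exposed to library compounds with dopamine controls for 90 minutes at 37 degrees C before luminescent detection.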
* marks the source's active call; other numbers are inactive results; ? = inconclusive; / = no result shown.

SMILES	a7 integrin act	DRD3 agonist	D3 antag
CCOC(=O)c1c(CC(C)C)csc1NC(=O)COC(=O)c1ccc(O)cc1	-3.2%	35.7*	24.7
CCOC(=O)/C=C(\C)Sc1cc(O)c2ccccc2c1O	-76.2%	-16.1	-55.3*
COc1ccc(S(=O)(=O)N(CCCN2CCOCC2)Cc2cccc(OC)c2OC)cc1	-18.9%	-12.0	-76.0*
COc1ccc(-c2ccc3c(c2)S(=O)(=O)c2cccc(C(=O)NC[C@@H]4CCCO4)c2C3=O)cc1OC	-19.9%	36.7*	81.6
O=C(CSc1nnc(Cc2cccs2)n1C1CCCCC1)N1CCN(C(=O)c2ccco2)CC1	-20.7%	-7.6	-62.5*
CCCC(=O)Nc1ccc(NC(=O)Cc2ccccc2)cn1	33.7%	-3.9	-18.7
Cc1cc(N/N=C/c2ccc(F)cc2)nc(-n2nc(C)cc2C)n1	-30.3%	-11.9	-8.5
O=C(Cc1csc(N2CCOCC2)n1)N/N=C/c1ccc(O)c(O)c1O	-22.6%	-13.0	-57.4*
CC1(Cc2cc(Cl)ccc2C(F)(F)F)C(=O)Nc2c(Cl)cccc21 (stereo unspecified)	/	-16.2	21.4
O=c1c2ccccc2ncn1CCCSc1ccccc1	7.7%	0.1	-53.5*
Cc1ccc(CNC(=O)C2CCN(S(=O)(=O)c3ccc4c(c3)CC(C)N4C(=O)C3CC3)CC2)cc1 (stereo unspecified)	-5.5%	8.7	5.8
CNC(=O)/C(C#N)=c1\s/c(=C/C(=O)OC)c(=O)n1-c1ccccc1	15.9%	2.6	18.0
CCN(C(=O)COC(=O)c1cccc(S(=O)(=O)N(CC)CC)c1)C1CCS(=O)(=O)C1 (stereo unspecified)	9.1%	-3.6	-15.4
CSC1=NS(=O)(=O)c2c(C)nn(C)c2S1	-1.6%	-7.8	-69.1*
COc1ccc(N=Nc2nc(-c3ccccc3)c(-c3ccccc3)[nH]2)cc1	-18.6%	-32.7	?
CCn1cc(/C=C(/C#N)S(=O)(=O)c2ccccc2)cn1	4.1%	22.2	-19.6
CCOC(=O)CCNCC1COc2ccccc2O1 (stereo unspecified)	22.9%	3.4	?
Fc1ccccc1N1CCN(CC2CCCCC2)CC1	17.9%	-4.7	0.0
O=C(CCN1CCN(c2ccccc2)CC1)Nc1ccc(Cl)cc1	4.1%	20.9	-62.2*
COc1ccc(S(=O)(=O)N2CCOCC2)cc1C(=O)N(C)Cc1ccccc1F	-44.4%	-1.7	-1.0
Cc1ccc(S(=O)(=O)NCCC(=O)N2CCN(C/C=C/c3ccccc3)CC2)cc1	8.1%	0.4	19.8
OC1(c2ccc(Br)cc2)CCN(Cc2cccc(Br)c2)CC1	-31.3%	-16.6	-106.4*
CCCC(CCC)C(=O)O	/	4.3	5.8
COc1ccc(CCN(C)CC(O)COC(c2ccc(F)cc2)c2ccc(F)cc2)cc1OC (stereo unspecified)	-53.6%	-20.1	-61.2*
CC(C)CC1C(C#N)=C(N)OC2=C1C(=O)CC(c1ccccc1)C2 (stereo unspecified)	4.2%	-15.7	-63.2*
SMILES	a7 integrin act	DRD3 agonist	D3 antag
O=C(NCc1cccnc1)C1CC(c2ccccc2O)=NO1 (stereo unspecified)	-6.4%	-4.3	0.3
CCCC(O)(CCN1CCCCC1)c1ccc(OCC)cc1 (stereo unspecified)	-4.7%	-9.0	-1.8
COCCn1c(SCC(=O)N2CCCCC2)nc2ccccc2c1=O	-1.6%	-13.9	-26.6
CC(=O)N1SC(N)=NC1c1ccccc1 (stereo unspecified)	8.6%	1.6	-4.3
CCN(CC)CCn1c(NC(=O)c2ccc(C)cc2)nc2ccccc21	-4.0%	-27.5	-50.1*
Cc1ccc(OCCn2nnc3sc4c(c3c2=O)CCC(C(C)(C)C)C4)cc1 (stereo unspecified)	/	9.6	/
Cc1c(C)n(C)c2ccc(C(=O)NCCCN3CCCCC3)cc12	-9.9%	-2.2	2.1
CCc1cccc(OCC(=O)Nc2ccc(C(=O)O)cc2NC(=O)COc2cccc(CC)c2)c1	?	2.3	-1.0
Cc1ccccc1CN1CC2=C(CCN(Cc3ccccc3)C2=O)N2CCN=C12	/	-12.1	-80.9*
Cc1cn([C@H]2C[C@H](O)[C@@H](CNCc3ccc(CN(C)S(C)(=O)=O)o3)O2)c(=O)[nH]c1=O	-4.8%	3.0	8.0
Cc1nc(Nc2ccccc2)c2oc3ccc(Cl)cc3c2n1	-26.3%	92.6*	-6.2
COCCNC(=O)c1cn(C)c(=O)c2cc(OC)c(OC)cc12	-0.1%	-0.9	-4.3
CCCCN(C(=O)c1cc(=O)[nH]c2ccccc12)c1c(N)n(CCC)c(=O)[nH]c1=O	-10.0%	7.3	10.5
O=c1oc2cc(O)ccc2cc1-c1nc2ccccc2o1	/	5.0	64.0

Screening data (PubChem BioAssay)
